In PubChem BioAssay AID1159580 (chemical genetic matrix, 2015):
In all, about 5,500 compounds went through this assay and about 2,000 (36%) were called active. Inconclusive results (about 18%) are left out. No stated cut-off is given here; in the data, active means normalized growth mostly below about 0.91 (no sharp cut-off); inconclusive means no clear call, values can overlap the other calls; inactive means mostly above about 0.92. This is one part of the list.

Experiment: chemical genetic growth profiling, strain panel (AID 1159580);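 further: tested at 20 µM; growth read once vehicle control cultures reached saturation at 30 °C; 1 = growth at the plate median or of vehicle wells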
Details: growth OD

Measured: normalized growth

CCCC(C)C1(CC)C(=O)N=C(S)NC1=O (configuration not stated)
inactive: S. cerevisiae deletion strains, locus YJR075W, strain HOC1, stronger effect = lower value 1 | S. cerevisiae deletion strains, locus YKL009W, strain mrt4, stronger effect = lower value 0.908 | S. cerevisiae deletion strains, locus YKL068W, stronger effect = lower value 0.947 | S. cerevisiae deletion strains, locus YKL160W, strain elf1, stronger effect = lower value 0.982 | S. cerevisiae deletion strains, locus YKL190W, strain CNB1, stronger effect = lower value 1.02 | S. cerevisiae deletion strains, locus YKR026C, strain gcn3, stronger effect = lower value 0.984 | S. cerevisiae deletion strains, locus YKR091W, strain srl3, stronger effect = lower value 1.01 | S. cerevisiae deletion strains, locus YLL001W, strain dnm1, stronger effect = lower value 0.986 | S. cerevisiae deletion strains, locus YLL026W, stronger effect = lower value 1 | S. cerevisiae deletion strains, locus YLL041C, strain sdh2, stronger effect = lower value 0.994 | S. cerevisiae deletion strains, locus YLR027C, strain aat2, stronger effect = lower value 0.998 | S. cerevisiae deletion strains, locus YLR039C, strain RIC1, stronger effect = lower value 1.06 | S. cerevisiae deletion strains, locus YLR058C, strain SHM2, stronger effect = lower value 1 | S. cerevisiae deletion strains, locus YLR113W, strain HOG1, stronger effect = lower value 0.98 | S. cerevisiae deletion strains, locus YLR221C, strain rsa3, stronger effect = lower value 0.987 | S. cerevisiae deletion strains, locus YLR258W, strain gsy2, stronger effect = lower value 1 | S. cerevisiae deletion strains, locus YLR262C, strain YPT6 (second series), stronger effect = lower value 0.918 | S. cerevisiae deletion strains, locus YLR262C, strain YPT6, stronger effect = lower value 1.01 | S. cerevisiae deletion strains, locus YLR320W, strain mms22, stronger effect = lower value 0.987 | S. cerevisiae deletion strains, locus YLR330W, strain CHS5, stronger effect = lower value 1.01 | S. cerevisiae deletion strains, locus YLR342W, strain FKS1 (second series), stronger effect = lower value 1.04 | S. cerevisiae deletion strains, locus YLR342W, strain FKS1, stronger effect = lower value 0.998 | S. cerevisiae deletion strains, locus YLR357W, strain rsc2, stronger effect = lower value 0.961 | S. cerevisiae deletion strains, locus YLR370C, strain arc18, stronger effect = lower value 0.984 | S. cerevisiae deletion strains, locus YLR384C, strain iki3, stronger effect = lower value 1 | S. cerevisiae deletion strains, locus YML016C, strain PPZ1, stronger effect = lower value 1 | S. cerevisiae deletion strains, locus YML120C, strain ndi1, stronger effect = lower value 0.988 | S. cerevisiae deletion strains, locus YMR058W, strain fet3, stronger effect = lower value 1 | S. cerevisiae deletion strains, locus YMR125W, strain sto1, stronger effect = lower value 0.974 | S. cerevisiae deletion strains, locus YMR129W, stronger effect = lower value 0.971 | S. cerevisiae deletion strains, locus YMR205C, strain PFK2, stronger effect = lower value 0.97 | S. cerevisiae deletion strains, locus YMR231W, strain pep5, stronger effect = lower value 1 | S. cerevisiae deletion strains, locus YMR263W, strain SAP30, stronger effect = lower value 1.01 | S. cerevisiae deletion strains, locus YMR307W, strain GAS1, stronger effect = lower value 0.992 | S. cerevisiae deletion strains, locus YNL067W, strain RPL9B, stronger effect = lower value 1.01 | S. cerevisiae deletion strains, locus YNL071W, strain lat1, stronger effect = lower value 1 | S. cerevisiae deletion strains, locus YNL128W, strain TEP1, stronger effect = lower value 1 | S. cerevisiae deletion strains, locus YNL153C, strain GIM3, stronger effect = lower value 0.999 | S. cerevisiae deletion strains, locus YNL183C, strain NPR1, stronger effect = lower value 0.923 | S. cerevisiae deletion strains, locus YNL209W, strain ssb2, stronger effect = lower value 0.982 | S. cerevisiae deletion strains, locus YNL233W, strain BNI4, stronger effect = lower value 0.999 | S. cerevisiae deletion strains, locus YNL248C, strain rpa49, stronger effect = lower value 0.988 | S. cerevisiae deletion strains, locus YNL322C, strain KRE1 (second series), stronger effect = lower value 0.979 | S. cerevisiae deletion strains, locus YNL322C, strain KRE1, stronger effect = lower value 1.01 | S. cerevisiae deletion strains, locus YNR049C, strain mso1, stronger effect = lower value 0.992 | S. cerevisiae deletion strains, locus YNR052C, strain pop2, stronger effect = lower value 1.01 | S. cerevisiae deletion strains, locus YOL006C, strain TOP1, stronger effect = lower value 1.03 | S. cerevisiae deletion strains, locus YOL012C, strain htz1 0.212 | S. cerevisiae deletion strains, locus YOR001W, strain rrp6, stronger effect = lower value 0.98 | S. cerevisiae deletion strains, locus YOR061W, strain CKA2, stronger effect = lower value 1.01 | S. cerevisiae deletion strains, locus YOR069W, strain VPS5, stronger effect = lower value 1.01 | S. cerevisiae deletion strains, locus YOR070C, strain gyp1, stronger effect = lower value 1 | S. cerevisiae deletion strains, locus YOR080W, strain dia2, stronger effect = lower value 0.989 | S. cerevisiae deletion strains, locus YOR083W, strain WHI5, stronger effect = lower value 0.988 | S. cerevisiae deletion strains, locus YOR106W, strain vam3, stronger effect = lower value 0.979 | S. cerevisiae deletion strains, locus YOR144C, strain elg1, stronger effect = lower value 1 | S. cerevisiae deletion strains, locus YOR231W, strain MKK1, stronger effect = lower value 0.994 | S. cerevisiae deletion strains, locus YOR265W, strain rbl2, stronger effect = lower value 0.986 | S. cerevisiae deletion strains, locus YOR270C, strain vph1, stronger effect = lower value 0.969 | S. cerevisiae deletion strains, locus YOR290C, strain snf2, stronger effect = lower value 0.997 | S. cerevisiae deletion strains, locus YPL051W, strain arl3, stronger effect = lower value 1 | S. cerevisiae deletion strains, locus YPL055C, strain LGE1, stronger effect = lower value 1.01 | S. cerevisiae deletion strains, locus YPL078C, strain atp4, stronger effect = lower value 0.981 | S. cerevisiae deletion strains, locus YPL106C, strain sse1, stronger effect = lower value 0.977 | S. cerevisiae deletion strains, locus YPL240C, strain hsp82, stronger effect = lower value 0.991 | S. cerevisiae deletion strains, locus YPL241C, strain CIN2, stronger effect = lower value 1.02 | S. cerevisiae deletion strains, locus YPL256C, strain CLN2, stronger effect = lower value 0.977 | S. cerevisiae deletion strains, locus YPR141C, strain kar3, stronger effect = lower value 0.983 | S. cerevisiae strains, strain wild type, stronger effect = lower value 1.01
active: S. cerevisiae deletion strains, locus YKL085W, strain MDH1 (second series), stronger effect = lower value 0.309 | S. cerevisiae deletion strains, locus YKL085W, strain MDH1, stronger effect = lower value 0.309 | S. cerevisiae deletion strains, locus YKR001C, strain vps1, stronger effect = lower value 0.0973 | S. cerevisiae deletion strains, locus YLR102C, strain apc9, stronger effect = lower value 0.0762 | S. cerevisiae deletion strains, locus YLR268W, strain sec22, stronger effect = lower value 0.0785 | S. cerevisiae deletion strains, locus YLR371W, strain rom2, stronger effect = lower value 0.077 | S. cerevisiae deletion strains, locus YLR418C, strain cdc73, stronger effect = lower value 0.0993 | S. cerevisiae deletion strains, locus YML032C, strain rad52, stronger effect = lower value 0.789 | S. cerevisiae deletion strains, locus YML124C, strain tub3, stronger effect = lower value 0.113 | S. cerevisiae deletion strains, locus YMR078C, strain ctf18, stronger effect = lower value 0.124 | S. cerevisiae deletion strains, locus YMR223W, strain ubp8, stronger effect = lower value 0.0719 | S. cerevisiae deletion strains, locus YNL250W, strain rad50, stronger effect = lower value 0.434 | S. cerevisiae deletion strains, locus YNL271C, strain bni1, stronger effect = lower value 0.163 | S. cerevisiae deletion strains, locus YNL298W, strain CLA4, stronger effect = lower value 0.372 | S. cerevisiae deletion strains, locus YNL307C, strain MCK1, stronger effect = lower value 0.0689 | S. cerevisiae deletion strains, locus YOL147C, strain pex11, stronger effect = lower value 0.677 | S. cerevisiae deletion strains, locus YOR136W, strain idh2, stronger effect = lower value 0.0798 | S. cerevisiae deletion strains, locus YOR184W, strain ser1, stronger effect = lower value 0.0729 | S. cerevisiae deletion strains, locus YOR316C, strain cot1, stronger effect = lower value 0.0718 | S. cerevisiae deletion strains, locus YPR119W, strain clb2, stronger effect = lower value 0.101 | S. cerevisiae deletion strains, locus YPR163C, strain tif3, stronger effect = lower value 0.0717 | S. cerevisiae deletion strains, locus YPR167C, strain met16, stronger effect = lower value 0.0756 | S. cerevisiae deletion strains, strain wtn01, stronger effect = lower value 0.06
